High-throughput results: PubChem, several laboratories
DUSP3 inh: DUSP3 (human) phosphatase inhibition; P51452; recombinant VHR phosphatase, pNPP absorbance; actives 0.52% (n = 290,000); inhibition, % at 13.3 µM; in the data active = inhibition above about 50%
Target sequence (P51452 whole entry, looked up): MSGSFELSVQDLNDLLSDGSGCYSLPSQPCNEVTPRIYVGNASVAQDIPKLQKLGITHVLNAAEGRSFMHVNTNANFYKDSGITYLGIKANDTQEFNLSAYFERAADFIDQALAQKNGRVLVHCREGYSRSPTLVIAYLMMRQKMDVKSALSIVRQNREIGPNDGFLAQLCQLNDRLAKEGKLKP
Mtb hypoxia inh: inhibitors of hypoxia-regulated fluorescent reporter in Mycobacterium tuberculosis. actives 0.1% (n = 300,000). fluorescence inhibition, % (no concentration beside the values). M. tuberculosis hypoxia-regulated fluorescent reporter, fluorescence; in the data active = fluorescence inhibition mostly above about 23%, no sharp cut-off; inactive = mostly below about 17%
ugtP null kill: growth inhibition of S. aureus ugtP deletion strain. S. aureus RN4220 ugtP deletion, OD600 growth, 16 h. growth inhibition, % (test concentration not listed). actives 0.54% (n = 330,000). AID 1259309; in the data active = growth inhibition above about 68%;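 also: plate controls were untreated wells for no effect and antibiotic for full effect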
Sa RN4220 lethal: kills Staphylococcus aureus RN4220 | S. aureus RN4220 growth, OD600, 16 h | inhibition, % (no concentration beside the values) | actives 0.33% (n = 330,000) | AID 1259311; in the data active = inhibition above about 85%;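 also: plate controls were untreated cells for no effect and reference antibiotic for full effect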
SSB-PriA inh: K. pneumoniae PriA-SSBct interaction inhibition; AlphaScreen SSBct-PriA binding, biotinylated peptide; AID 1272365; actives 0.6% (n = 430,000); inhibition, % at 33 µM; in the data active = inhibition mostly above about 37%, no sharp cut-off; inactive = mostly below about 20%;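 also: plate controls were negative control peptide for no effect and reference peptide for full effect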
PfHsp40 yeast: compounds rescuing yeast from Plasmodium falciparum HSP40 toxicity; S. cerevisiae expressing PfHsp40, growth rescue, ATP luminescence; growth rescue, % at 12.5 µM; AID 504582; actives 0.68% (n = 340,000); in the data active = growth rescue above about 28%, passing the limit was not always enough;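 also: yeast W303a lacking pdr1 and pdr3 grown in galactose medium; growth measured after three days at 30 °C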
Active calls of the source: *; . = not tested or not shown; ! = not confirmed by another sample. Compounds with a hit are over-represented: about 1.8% of the library has one in this group of screens.

SMILES	DUSP3 inh	Mtb hypoxia inh	ugtP null kill	Sa RN4220 lethal	SSB-PriA inh	PfHsp40 yeast
Nc1cc(Cl)ccc1Oc1ccc2ccccc2c1	13.3	2.1	94.9*	-4.0	-25.9	8.8
Cc1ccc(CNC(=O)CN2C(=O)NC(C)(c3ccccc3Cl)C2=O)cc1 (stereo unspecified)	52.6*	4.9	12.0	1.5	-9.9	1.8
COc1ccccc1CC(=O)N1CC(Oc2cc(C)oc(=O)c2)C1	.	.	.	.	-10.0	.
O=[N+]([O-])c1cc(C(F)(F)F)ccc1NC1CCN(Cc2ccccc2)C1 (stereo unspecified)	13.7	-4.4	15.3	-1.8	42.9*	0.3
CCC(Sc1ccc2nnc(-c3ccc(F)cc3)n2n1)C(=O)O (stereo unspecified)	18.6	3.6	9.2	-0.9	-4.3	-1.4
CCCN1CCCc2cc(CCNC(=O)c3ccccc3F)ccc21	.	.	.	.	67.8*	.
Cc1ccc(OCCOC[C@@H](O)CN2CCN(CCN3C(=O)c4cccc5cccc(c45)C3=O)CC2)cc1C	.	.	.	.	36.0*	.
COCCCN1C2=C(C(=O)CC(C)(C)C2)C(c2ccc(OC)c(OC)c2)C2=C1CC(C)(C)CC2=O	51.3*	0.5	4.7	2.5	-8.1	0.3
O=C(NCCn1nc(-c2cccs2)ccc1=O)c1ccccc1C(F)(F)F	.	.	.	.	4.0	.
CC(C)CC(=O)NC(=S)Nc1ccc(S(=O)(=O)Nc2nccs2)cc1	-6.7	10.1	91.6*	1.8	-12.2	0.2
CCOc1ccc(-c2[nH]ncc2Oc2cccc(OC)c2)c(O)c1	21.7	-14.3	1.7	-17.4	-5.0	336.5*
O=C(CSc1nncc(=O)[nH]1)NCCc1ccccc1	.	.	.	.	-14.0	.
C[n+]1ccccc1C1CCCCC1=NNc1ccc([N+](=O)[O-])cc1[N+](=O)[O-] (stereo unspecified)	.	5.6	0.9	2.0	-8.9	.
Cc1ccc(/C(=N/NS(=O)(=O)c2ccc(C)cc2)c2ccc(OCC(C)C)cc2)cc1	.	.	.	.	7.0	.
COc1ccc(O)c(C(=O)/C=C/c2ccc3c(c2)OCCO3)c1	.	.	.	.	6.0	.
CON/C=C(\C=Nc1ccccc1)c1ncc(C(F)(F)F)cc1Cl	16.4	3.9	95.9*	-1.1	.	-0.6
Cc1cc(=O)[nH]c(NN=Cc2c(O)n(-c3ccccc3)c(=O)c3ccccc23)n1	.	.	.	.	85.0*	.
CC1(c2ccccc2)CC(C)(C)N2C(=O)C(=C3SC(=S)NC3=O)c3cccc1c32 (stereo unspecified)	.	4.7	100.1*	100.4*	.	.
O=C(Nc1nnc(-c2ccccc2)o1)C1CC(=O)N(c2ccccc2)C1 (stereo unspecified)	.	.	.	.	44.0*!	.
CC#CC[N+](C)(C)CCCCCCCCCCCC	-13.1	23.1	99.8*	99.9*	-17.1	-1.5
O=C(Oc1c(CN2CCOCC2)cc(Cl)c2cccnc12)c1cccc([N+](=O)[O-])c1	.	.	.	.	105.0*	.
CCOC(=O)c1cnn(-c2ccc(Cl)nn2)c1N=CN(C)C	.	.	.	.	-3.0	.
CC(=O)OCC1=C(C(=O)O)N2C(=O)C(NC(=O)CCn3nc(C(F)(F)F)c(Br)c3C3CC3)C2SC1 (stereo unspecified)	2.3	.	99.9*	100.1*	-14.0	-0.6
Cc1ccc(-c2nn(-c3ccccc3)cc2CO)cc1	13.9	12.0	-6.3	-2.1	-9.9	2.8
CCOC(=O)c1c(S(=O)(=O)NCCc2ccco2)c(C)n(C)c1C	12.9	6.3	2.0	1.4	-5.5	-0.3
SMILES	DUSP3 inh	Mtb hypoxia inh	ugtP null kill	Sa RN4220 lethal	SSB-PriA inh	PfHsp40 yeast
COc1ccccc1-c1nnc(NC(=O)C2CC(=O)N(c3ccc(F)cc3)C2)o1 (stereo unspecified)	.	.	.	.	13.0	.
CCNC(=S)N/N=C(\C)c1ccc2ccccc2c1OC(F)F	10.6	.	.	.	.	62.2*
O=[N+]([O-])c1cc2oc3c(c2c(C=NCc2ccncc2)c1O)CCCC3	4.7	18.1	-11.1	7.3	-1.1	47.6*
CCN(c1ccccc1C)S(=O)(=O)c1cc2c3c(c1)CCC(=O)N3CCC2	-19.8	16.5	-2.0	9.2	-7.0	-0.2
CCCN1CCCc2cc(CCNS(=O)(=O)c3ccc(Cl)cc3)ccc21	.	.	.	.	62.0*	.
COc1ccc2cc(S(=O)(=O)n3ccnc3)ccc2c1	.	.	.	.	-3.0	.
C#CCOCCOCCOCCNc1nc(N2CCN(C(=O)CCCCCCCCCCNC(=O)[C@H]([C@@H](C)CC)n3cc(CCCCN=C(N)N)nn3)CC2)nc(N2CCN(C(=O)CCCCCCCCCCNC(=O)[C@H](CO)n3cc(CCCCCN)nn3)CC2)n1	.	.	.	.	39.3*	8.9
COc1ccc(C)cc1NC(=O)CSc1ccc(-c2ccccn2)nn1	-4.4	-0.2	-5.0	-2.7	52.0*	-0.3
CCCC1OC(c2cc3c(cc2Cl)OCO3)OCC1CC (stereo unspecified)	.	1.1	85.1*	-1.4	-48.4	1.6
COc1ccc(N2CCN(c3oc(-c4ccccc4OC)nc3C#N)CC2)cc1	27.1	0.8	-11.8	5.8	27.0	2.0
CC(C)(C)c1csc(N/N=C/c2cccnc2)n1	-9.8	.	.	.	.	15.8
COc1cc(/C=C/c2nc3ccccc3c(=O)n2-c2cccc(O)c2)ccc1O	8.4	3.6	99.5*	98.9*	-4.2	-1.1
Cc1ccc(CCC(=O)Nc2ccc([N+](=O)[O-])cc2)o1	1.3	-8.7	-9.3	-0.7	-4.2	-0.7
CCC(=O)Nc1nc(-c2ccccn2)cs1	.	.	.	.	18.0	.
CCn1c(NC(=O)c2cccc(Cn3cc(Cl)cn3)c2)nc2ccccc21	50.9*	-4.5	6.9	7.7	-17.2	0.5
COc1ccc(Nc2nc(N)c(C(=O)c3ccc(OC)cc3)s2)cc1	-1.2	13.8	-1.6	5.3	2.6	8.8
CCCn1c(C)cc(C(=O)COc2ccc(C)nc2[N+](=O)[O-])c1C	53.8*	5.0	0.5	1.4	9.8	0.2
CCOc1ccccc1NC(=O)C(=O)NCCSc1ncc(-c2ccccc2)[nH]1	.	.	.	.	15.0	.
Cn1cc(C(=O)N/N=C/C=C/c2ccccc2)ccc1=O	34.1	.	.	.	.	50.7*
O=C(Cc1cc(=O)[nH]c(SCc2ccccc2)n1)NCc1ccco1	.	.	.	.	-8.0	.
S=c1[nH]nc(Cc2cccs2)n1-c1ccccc1	6.0	0.8	0.9	2.0	0.3	-1.1
CN(C)C(CNC(=O)C1(c2cccs2)CCCC1)c1ccccc1Cl (stereo unspecified)	.	.	.	.	-3.0	.
COC(=O)CCC(=O)NC1CC(C)(C)Cc2c1cnn2-c1ccc(F)cc1 (stereo unspecified)	0.5	-5.8	2.9	2.8	-4.5	-0.9
C#CCOCCOCCOCCNc1nc(N2CCN(C(=O)CCCCCCCCCCNC(=O)[C@H](CO)n3cc(CCCSC)nn3)CC2)nc(N2CCN(C(=O)CCCCCCCCCCNC(=O)[C@H](CCCCN)n3cc(CCO)nn3)CC2)n1	.	.	.	.	6.7	-2.0
O=[N+]([O-])c1cc(C(F)(F)F)cc([N+](=O)[O-])c1NCCNC(=S)Nc1ccc(Cl)c(Cl)c1	13.3	5.0	99.9*	98.7*	-0.9	2.1
O=c1cc(-c2ccc(O)cc2)oc2c(-c3c(O)cc(O)c4c(=O)cc(-c5ccc(O)cc5)oc34)c(O)cc(O)c12	.	.	-16.2	-0.2	-8.2	1.5
NC(=O)NC(CC(=O)NCCc1ccccn1)c1ccccc1Cl (stereo unspecified)	53.3*	-5.5	-2.5	-4.5	-1.1	-0.5
O=C(NCCc1ccccc1)C1CCCN1C(=O)Nc1ccc(Cl)cc1 (stereo unspecified)	53.3*	-0.9	-6.2	-2.4	2.4	0.1
